Results reported in PMC4336329 (PLoS ONE, 2015).
The whole screen tested about 310,000 compounds, of which about 2,200 (0.71%) showed an effect of 50% or more. The effect is printed as a negative number. Only a selection was taken, and strong results are over-represented in it overall.

The compounds below were run against human ether-à-go-go-related gene (hERG) potassium channel (human, UniProt Q12809) (assay: primary screen, population patch clamp on CHO cells stably expressing hERG; higher = less effect of the substance).
Sequence of human ether-à-go-go-related gene (hERG) potassium channel (Q12809 whole entry, looked up): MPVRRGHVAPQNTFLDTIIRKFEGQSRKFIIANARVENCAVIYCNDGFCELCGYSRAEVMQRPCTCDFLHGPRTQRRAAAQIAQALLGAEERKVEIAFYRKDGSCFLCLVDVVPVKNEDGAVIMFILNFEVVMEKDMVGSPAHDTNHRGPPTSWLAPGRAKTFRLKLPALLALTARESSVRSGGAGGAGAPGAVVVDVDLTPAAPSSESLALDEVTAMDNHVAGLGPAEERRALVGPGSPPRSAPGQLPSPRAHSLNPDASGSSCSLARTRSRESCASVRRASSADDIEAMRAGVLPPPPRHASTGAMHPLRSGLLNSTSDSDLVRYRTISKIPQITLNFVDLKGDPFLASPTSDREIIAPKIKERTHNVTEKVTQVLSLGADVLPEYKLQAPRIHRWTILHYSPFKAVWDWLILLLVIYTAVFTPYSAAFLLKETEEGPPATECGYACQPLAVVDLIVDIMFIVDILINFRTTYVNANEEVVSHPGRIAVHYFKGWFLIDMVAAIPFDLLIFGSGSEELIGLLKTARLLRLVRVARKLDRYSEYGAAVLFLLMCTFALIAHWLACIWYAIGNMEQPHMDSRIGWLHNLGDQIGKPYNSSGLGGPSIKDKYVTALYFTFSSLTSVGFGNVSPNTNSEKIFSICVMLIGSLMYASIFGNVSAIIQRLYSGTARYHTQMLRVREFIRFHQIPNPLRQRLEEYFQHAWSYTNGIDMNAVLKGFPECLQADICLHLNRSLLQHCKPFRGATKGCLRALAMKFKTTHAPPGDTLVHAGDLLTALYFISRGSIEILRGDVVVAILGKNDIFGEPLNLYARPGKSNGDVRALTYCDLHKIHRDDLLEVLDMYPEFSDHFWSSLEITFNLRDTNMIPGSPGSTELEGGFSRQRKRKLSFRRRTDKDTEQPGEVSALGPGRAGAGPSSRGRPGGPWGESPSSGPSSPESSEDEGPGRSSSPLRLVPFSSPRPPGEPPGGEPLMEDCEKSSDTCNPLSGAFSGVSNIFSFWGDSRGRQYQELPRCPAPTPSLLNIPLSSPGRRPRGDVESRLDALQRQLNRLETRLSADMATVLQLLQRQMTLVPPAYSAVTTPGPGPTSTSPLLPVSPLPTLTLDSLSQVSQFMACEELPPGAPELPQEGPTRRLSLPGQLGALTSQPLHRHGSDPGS

SMILES	hERG current change (%, negative = inhibition) at 1uM [%]
CN1CCC(=NNC(=O)CN(c2cccc(Br)c2)S(C)(=O)=O)CC1	1.22
CCC(C)NC(=O)C(=O)NCc1ccncc1 (centres unmarked)	10.8
Cc1nn(-c2ccccc2)c(Cl)c1/C=C(\CC(=O)O)c1nc2ccccc2s1	2.95
CC1CN(CC(=O)NCc2ccccc2)CC(C)O1 (centres unmarked)	19.2
O=C(Nc1ccccc1)N(CCCN1CCOCC1)Cc1cccs1	-29.2
O=C(CN1CCN(Cc2ccccc2F)CC1)Nc1ccccc1Cl	8.26
COc1ccccc1N(CC(O)CN1CCCCC1)S(=O)(=O)c1ccc(C)cc1 (centres unmarked)	2.61
Nc1n[nH]c2cc(=O)n(-c3cccc(C(F)(F)F)c3)nc12	12.3
CC1=Nc2cc(C(=O)NCCCN3CCOCC3)ccc2Sc2c(C)ccc(C)c21	14.7
CCOC(=O)C1(Cc2cccc(F)c2)CCN(Cc2cnn(CC)c2)CC1	-4.74
C=CCn1c(SCC(=O)N(CC)C2CCS(=O)(=O)C2)nc2sc3c(c2c1=O)CCC3 (centres unmarked)	-37.5
Cc1cc(C)n(-c2nc(Nc3ccccc3)nc(-n3nc(C)cc3C)n2)n1	12.1
O=C(NCc1ccc(Cl)cc1Cl)C(=O)N1CCCCC1	7
COc1ccc(C(=O)c2coc3ccc(O)c(CN4CCOCC4)c23)cc1	1.63
c1ccc2c(c1)nnn2Cc1nnc2sc(-c3ccc4c(c3)OCCO4)nn12	9.84
CCOC(=O)Cn1c(=O)oc2cc(S(=O)(=O)N(C)c3cccc(C)c3)ccc21	-1.77
c1csc(-c2nc(N3CCOCC3)c3ccccc3n2)c1	5.11
COc1ccccc1-c1ccc(=O)n(CC(=O)NCc2cccs2)n1	15.8
COc1ccc(CN2CCC(Cc3ccccc3)CC2)cc1OC.O=C(O)C(=O)O	-32.9
CCOC(=O)CN(C(=O)c1snc(C(N)=O)c1N)C(C(=O)NCCC(C)C)c1ccc(F)cc1 (centres unmarked)	7.34
COCCCn1c(C(=O)N2CCOCC2)cc2c(=O)n3ccccc3nc21	3.13
COc1ccc(F)c(CN2CCC(CO)(Cc3cccc(C(F)(F)F)c3)CC2)c1	-1.43

SMILES	hERG current change (%, negative = inhibition) at 1uM [%]
c1ccc(-c2nc(N3CCCCCC3)c3ccccc3n2)nc1	-82.3
Cc1ccc(C)c(NC(=O)C2CC(O)CN2C(=O)OCc2ccccc2)c1 (centres unmarked)	2.34
CC1CCN(CCCCOc2ccc(C(=O)c3ccccc3)cc2)CC1.O=C(O)C(=O)O	-72.4
CCCCCCOC(=O)C[N+](C)(C)CCOC1CC2CCC1(C)C2(C)C.[Cl-] (centres unmarked)	-69
Cc1ccc(S(=O)(=O)N(CCC(=O)O)c2ccccc2)cc1	4.11
Cc1ccc(N(CC(O)CN2CCCC2)S(=O)(=O)c2ccccc2)cc1 (centres unmarked)	-47.4
CC(C)CN(C(=O)CSc1nnc2ccccn12)C1CCS(=O)(=O)C1 (centres unmarked)	8.69
CC(=O)c1ccc2c(c1)OCCOCCOc1ccccc1OCCOCCO2	-82.5
CC(=O)Oc1ccc(-c2cccc(C(=O)NCCO)c2)cc1	16.3
OCCC1CN(Cc2ccc(-n3cccn3)cc2)CCN1Cc1ccccc1 (centres unmarked)	-28.5
CC1CN(C(=O)CCC(=O)NCCCN2CCN(Cc3ccccc3)CC2)c2cc(Cl)ccc2O1 (centres unmarked)	-68.1
CCn1c2ccc(F)cc2c2nc3ccccc3nc21	10.2
CCNC(=S)N1CCc2ccccc2C1	9.59
CCN(CC)c1ccc(/C=C2\C(=O)NC(=S)N(C)C2=O)o1	7.14
CN(C)CCOc1ccc2c(c1)Sc1ccccc1CC2=O.Cl	-18.3
CCN1CCN(c2nc(-c3cccs3)nc3ccccc23)CC1	-66.2
CCN(CC)CCNC(=O)c1ccc(Cl)c(S(=O)(=O)N2CCCCCC2)c1.Cl	-52.2
O=S(=O)(c1ccccc1)c1nc(-c2ccco2)oc1N1CCCCCC1	11.4
Cc1oc(-c2cccc(Cl)c2)nc1CN1CCCC(C(=O)NCc2ccco2)C1 (centres unmarked)	-45
CC(=O)Nc1ccc(S(=O)(=O)N2CCN(S(=O)(=O)c3ccccc3)CC2)cc1	10.1
CCN1CCc2nc3ccccc3c(C(=O)Nc3ccc(F)cc3)c2C1	-81.6
O=C(Nn1c(O)c(C=C2N=c3ccccc3=N2)sc1=S)c1ccccc1Cl	0.388
